High-throughput results: PubChem, several laboratories
In the library only some 4% were active in any assay of this set; here they are far more common.
Mdm2-MdmX inh – disrupts the human Mdm2-MdmX interaction. SaOS-2 split-luciferase Mdm2/MdmX complementation, luminescence. O15151+Q00987. 3% of 330,000 active. inhibition, % at 8 µM;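 active = inhibition of at least 50% at 8 µM in the primary screen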
Target sequence (O15151 whole entry, looked up): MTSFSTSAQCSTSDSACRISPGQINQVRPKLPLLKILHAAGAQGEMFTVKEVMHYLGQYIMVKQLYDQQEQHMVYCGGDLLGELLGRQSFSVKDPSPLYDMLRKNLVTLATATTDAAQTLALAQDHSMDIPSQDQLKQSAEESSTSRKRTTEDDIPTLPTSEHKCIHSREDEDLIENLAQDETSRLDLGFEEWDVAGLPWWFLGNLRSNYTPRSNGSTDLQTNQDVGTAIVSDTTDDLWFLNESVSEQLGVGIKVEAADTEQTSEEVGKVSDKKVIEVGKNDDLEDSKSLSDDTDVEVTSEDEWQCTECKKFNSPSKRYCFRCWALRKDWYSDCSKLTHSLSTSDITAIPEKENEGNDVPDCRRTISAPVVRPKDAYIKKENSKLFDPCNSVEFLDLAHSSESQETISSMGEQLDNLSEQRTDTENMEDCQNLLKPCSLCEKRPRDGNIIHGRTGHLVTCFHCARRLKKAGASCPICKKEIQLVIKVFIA
Target sequence (Q00987 whole entry, looked up): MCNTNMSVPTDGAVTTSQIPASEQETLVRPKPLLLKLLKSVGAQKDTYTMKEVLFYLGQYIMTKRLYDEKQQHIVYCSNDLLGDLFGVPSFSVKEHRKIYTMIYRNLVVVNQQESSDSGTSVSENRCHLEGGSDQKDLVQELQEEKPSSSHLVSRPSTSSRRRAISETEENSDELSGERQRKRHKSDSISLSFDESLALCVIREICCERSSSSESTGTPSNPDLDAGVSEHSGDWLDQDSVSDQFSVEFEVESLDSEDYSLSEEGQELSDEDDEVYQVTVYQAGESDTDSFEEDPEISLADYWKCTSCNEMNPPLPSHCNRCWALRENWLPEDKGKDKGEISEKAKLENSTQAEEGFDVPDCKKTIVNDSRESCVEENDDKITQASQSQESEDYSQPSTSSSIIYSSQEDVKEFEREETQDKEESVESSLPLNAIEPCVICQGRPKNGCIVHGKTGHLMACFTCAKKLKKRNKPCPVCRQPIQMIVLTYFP
Beta apoptosis – beta cell apoptosis inhibition; INS-1E cytokine-induced death, ATP luminescence, 48 h; percent of positive-control rescue, neutral wells zero; protection from apoptosis, % (concentration not given with the values); 0.8% of 300,000 active; AID 435005;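 active = Every replicate reaches about 75%, or at least half do and their mean reaches it too, limit read from the data; inconclusive = At least half of replicates reach the limit but their mean does not; inactive = Under half of replicates reach the limit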;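 note: 0% = cytokine-treated negative control wells and 100% = positive control rescue; higher means more ATP so stronger rescue from cytokine killing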
PAX8 inh HTS – PAX8 transcriptional activity inhibition; 1.2% of 360,000 active; AID 652154; inhibition, % at 12.6 µM; RMG-I TPO-luciferase reporter, SteadyGlo, 24 h;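 active = mean replicate inhibition at least 60% with every replicate also reaching 60%; inconclusive = only one of the two criteria is met; inactive = mean below 60% and not all replicates reaching 60%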;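 note: luciferase light reporting Pax8 driven TPO promoter activity; plate controls were median of neutral control wells for no effect and mitoxantrone controls for full effect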
CSC inhib – blocks cancer stem cells. cancer stem cell-like cells viability, luminescence. inhibition, % at 7.5 µM. 1.1% of 300,000 active. AID 2717; in the data active = inhibition above about 75%; inconclusive = no clear call, values can overlap the other calls; tested in HMLE shEcad cells
Gli-Sufu antag – Gli-Sufu pathway antagonism; Sufu-KO-LIGHT fibroblasts, Gli luciferase reporter luminescence; inhibition, % at 5 µM; 0.74% of 340,000 active;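 active = inhibition above about 55%, limit read from the data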;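 note: 0% = DMSO-treated cells and 100% = wells with medium but no cells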
Shn3 inh set2 – reduces Shn3 3'UTR luciferase signal in osteoblasts. inhibition, % at 12.5 µM. Clone20 osteoblast Shn3 3'UTR firefly luciferase, 24 h. AID 588674. 0.52% of 360,000 active;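 active = mean inhibition of at least 75% with every replicate also reaching 75%; inconclusive = mean inhibition at least 75% but some replicate below; inactive = mean inhibition below 75%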;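 note: 0% = median of neutral control wells and 100% = pilot-screen positive control compound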
Mdm2 MdmX conf – human Mdm2/MdmX binding inhibition, confirmed; shares compounds with Mdm2-MdmX inh; luminescent assay; inhibition, % at 8 µM; 55% of 10,000 active; in the data active = inhibition above about 40%
FLuc counter – inhibits full-length luciferase, flagging false Mdm2/MdmX hits. 77% of 6,200 active. inhibition, % at 8 µM. shares compounds with Mdm2-MdmX inh. SaOS-2 full-length luciferase counterscreen, luminescence;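 active = mean inhibition at 8 µM reaching about 37%, which flags the compound as non-specific, limit read from the data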;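 note: p53-null SaOS-2 cells with luciferase driven by a doxycycline-inducible promoter; compound on cells about two nights before reading with doxycycline added after day one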
* = called active by the depositor; ? = inconclusive; . = no result shown.

SMILES	Mdm2-MdmX inh	Beta apoptosis	PAX8 inh HTS	CSC inhib	Gli-Sufu antag	Shn3 inh set2	Mdm2 MdmX conf	FLuc counter
O=C(c1cccnc1)N1C[C@@H]2[C@H](c3ccccc31)[C@H](CO)N2C(=O)C1CC1	.	.	8	.	.	.	.	.
COC(=O)[C@@H]1CC[C@H](C)[C@@H](c2ccc(C)cc2)N1C(=O)c1ccc(/C=N/O[C@@H](C)CN2CCCCc3nc(C)c(C)cc32)cc1	89*	16	.	90*	.	.	25	.
CC(=O)OC[C@]12CC[C@H]3[C@@](C)(CC[C@H]4C(C)(C)CCC[C@]34C)[C@@H]1C[C@@H](C1=CC(=O)O[C@@H]1OC(C)=O)O2	100*	92*	.	125*	.	.	99*	2
COc1ccc(/C=N/Nc2nonc2N)cc1	-8	6	.	-16	-9	-57	.	.
O=C1CCC(=O)c2oc3ccccc3c2N1	14	1	.	-4	48	14	.	.
COc1cc(OC)cc(C(=O)Oc2c(CN3CCOCC3)cc(Cl)c3cccnc23)c1	50*	47	-11	33	-7	1	45*	34
Fc1ccccc1-c1ccc(C2[C@@H]3CN(Cc4ccccc4)C[C@H]2N3)cc1 (stereo partly drawn)	.	.	10	.	.	.	.	.
COC(=O)c1c(C)oc2ccc(N(C(=O)c3ccncc3)S(=O)(=O)c3ccc(C)cc3)cc12	56*	62	.	-7	-4	61	52*	86*
COc1ccc(NS(=O)(=O)c2cc(NC(=O)c3ccc(Cl)cc3)ccc2N2CCOCC2)cc1	82*	31	50	71	-10	37	67*	27
CC(C)n1nc(C(=O)Nc2nc3ccc(S(C)(=O)=O)cc3s2)c2ccccc2c1=O	91*	8	.	-7	-4	18	57*	82*
CCOc1ccc2[nH]c3c(N4CCC5(CC4)OCCO5)ncnc3c2c1	26	-7	14	19	10	.	.	.
CC(C)CN(C#N)c1nc(N2CCOCC2)nc(N2CCOCC2)n1	51*	-4	8	10	1	-6	38	70*
COC(=O)c1nn(-c2ccc3c(c2)CCN3C(C)=O)cc1O	51*	7	.	30	30	62	68*	31
CCC(=O)N1[C@H](C(=O)Nc2ccccc2)[C@@H](CO)[C@@H]2Cn3c(ccc(C4=CCCC4)c3=O)[C@@H]21	.	.	-22	.	.	.	.	.
Cc1ccc(S(=O)(=O)Nc2ccc3c(c2)C(=O)N([C@@H](C)CO)C[C@H](C)[C@H](CN(C)S(=O)(=O)c2c(C)noc2C)OCCCC[C@@H](C)O3)cc1	.	.	-11	.	.	.	.	.
COc1ccc(C(=O)N[C@H](C(=O)NCc2ccco2)C(C)C)cc1	-4	0	-1	9	-4	-21	.	.
CN(C)S(=O)(=O)c1ccc(Cl)c(C(=O)Nc2ccccc2[N+](=O)[O-])c1	11	0	-12	11	-17	-10	.	.
CC(C)CN=C(NS(=O)(=O)c1ccccc1)C(Cl)(Cl)Cl	88*	1	100*	147*	22	65	81*	36
Cc1ccc(-c2[nH][nH]c(=O)c(=O)c2N=Nc2ccccc2)cc1	61*	8	7	3	-9	1	-2	.
CCOC(=O)C1=CN(Cc2cccc(F)c2)S(=O)(=O)NC1CCc1ccccc1 (stereo not drawn)	61*	.	9	.	-3	3	29	47*
Cc1cccc(NC(=O)CSc2nc3ccccc3nc2N2CCCCC2)c1	96*	4	33	43	8	6	44*	102*
COc1ccc(C2CC(c3ccc(Cl)cc3)=NN2c2ccc(S(N)(=O)=O)cc2)cc1 (stereo not drawn)	87*	.	-7	.	4	12	15	.
CCN1/C(=C/c2cccc[n+]2C)Sc2ccc(OC)cc21	74*	105*	71*	34	77*	73	48*	78*
Fc1ccc(NC(=S)Nc2ccc(F)c(Cl)c2)cc1Cl	64*	37	.	2	8	42	28	.
COc1cc(NS(=O)(=O)c2ccc3c(c2)oc(=O)n3C)cc(OC)c1OC	57*	3	32	23	16	73	20	.
SMILES	Mdm2-MdmX inh	Beta apoptosis	PAX8 inh HTS	CSC inhib	Gli-Sufu antag	Shn3 inh set2	Mdm2 MdmX conf	FLuc counter
CC(C)(C)OC(=O)N[C@@H](Cc1ccccc1)c1nnc(S(=O)(=O)Cc2cccc(F)c2)o1	27	2	.	?	8	.	.	.
O=C(C[C@H]1CC[C@@H](NC(=O)c2cccc(F)c2)[C@@H](CO)O1)Nc1nccs1	.	.	-12	.	.	.	.	.
COc1ccc(-c2ccc3c(c2)S(=O)(=O)c2cccc(C(=O)NCc4cccc(OC(F)(F)F)c4)c2C3=O)cc1OC	73*	11	.	60	16	46	-3	.
COC(=O)c1ccccc1NC(=O)CSc1nc(-c2ccco2)cc(C(F)(F)F)n1	67*	.	.	.	38	-3	62*	74*
O=C(c1ccccn1)N1CC[C@H]2[C@H](CO)Nc3ccc(-c4ccccc4)cc3[C@H]21	.	.	-10	.	.	.	.	.
C[C@H]1CN([C@@H](C)CO)C(=O)c2cc(NS(=O)(=O)c3ccccc3)ccc2O[C@H]1CN(C)Cc1ccc(Oc2ccccc2)cc1	.	.	-22	.	.	.	.	.
CCCC1CCC(C(=O)n2nc(N)c3cc4ccc(OC)cc4nc32)CC1 (stereo not drawn)	35	-21	-6	-23	-36	-2	.	.
O=C(c1cnn2c1NC(c1ccc(Br)cc1)CC2C(F)(F)F)N1CCN(C23CC4CC(CC(C4)C2)C3)CC1 (stereo not drawn)	0	0	.	22	-2	8	.	.
CCOc1ccc(NC(=S)N(CCCN2CCCC2)Cc2cccn2Cc2ccc(Cl)cc2)cc1	65*	7	-32	.	3	-3	35	.
Cn1nnnc1N=N/C(=N/Nc1ccccc1)c1ccccc1	86*	126*	48	70	-1	46	85*	49*
Cc1ccc(NC(=O)CNC(=O)c2cccc(C)c2)nc1	76*	.	18	43	-10	-2	48*	62*
O=C(Nc1ccc([N+](=O)[O-])cc1)Nc1ccon1	66*	33	21	.	4	13	67*	73*
CCCCOC(=O)NS(=O)(=O)c1sc(CC(C)C)cc1-c1ccc(Cn2c(CC)nc3c(C)cc(C)nc32)cc1	89*	-7	.	100*	.	.	40	72*
O=C(Cc1ccccn1)NCC[C@H]1CC[C@@H](NC(=O)Nc2ccc(F)cc2)[C@H](CO)O1	.	.	-1	.	.	.	.	.
O=C(NCc1cccc(F)c1)[C@@H]1[C@@H](CO)[C@@H]2Cn3c(ccc(-c4ccccc4)c3=O)[C@H]1N2CC1CC1	.	.	-4	.	.	.	.	.
Cc1c(C(=O)OCC(=O)Nc2ccc(S(N)(=O)=O)cc2)oc2c1ccc1ccccc12	52*	.	-2	.	7	-1	23	.
